M1 ag = activates human CHRM1 receptor. AID 588814. CHO-K1 hM1, Fluo-8 calcium fluorescence, agonist mode; 0% DMSO, 100% acetylcholine EC100. hit rate 0.33% among 360,000. activation, % at 3 µM;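 active = activation above the run's mean compound activation plus 3 SD, cut at about 16% in these data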;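 also: peak over basal fluorescence ratio within a 140 s kinetic read after compound addition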
Target sequence (P11229 whole entry, looked up): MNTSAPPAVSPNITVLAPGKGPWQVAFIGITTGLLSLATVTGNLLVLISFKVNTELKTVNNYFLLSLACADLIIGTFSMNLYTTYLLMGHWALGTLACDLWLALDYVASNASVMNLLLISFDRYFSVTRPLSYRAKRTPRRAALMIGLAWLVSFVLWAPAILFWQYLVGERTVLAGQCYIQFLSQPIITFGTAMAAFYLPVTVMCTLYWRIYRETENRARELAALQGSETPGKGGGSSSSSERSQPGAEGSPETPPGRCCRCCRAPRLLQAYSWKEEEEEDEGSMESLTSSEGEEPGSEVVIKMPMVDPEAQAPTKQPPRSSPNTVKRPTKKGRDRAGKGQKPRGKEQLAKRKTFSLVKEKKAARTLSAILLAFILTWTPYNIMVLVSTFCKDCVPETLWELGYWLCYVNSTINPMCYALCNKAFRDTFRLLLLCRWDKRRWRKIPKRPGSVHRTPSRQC
CHO-K1 Ca antag = nonselective inhibitor or artifact in parental CHO-K1 cells; ATP-induced calcium, Fluo-8 fluorescence; hit rate 0.6% among 360,000; inhibition, % at 3 µM;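 active = inhibition above a per-plate cutoff, the plate's mean sample inhibition plus 3 SD, cut at about 24% in these data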
M1 ag parental = M1 agonist counterscreen hit in parental CHO-K1 cells; hit rate 0.48% among 360,000; activation, % at 3 µM; Fluo-8 calcium fluorescence; scaled to maximal ATP response, vehicle zero; in the data active = activation above about 15%;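 also: untransfected CHO-K1 host cells lacking M1 receptor as counterscreen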
CHRM1 PAM = potentiates human M1 receptor response to acetylcholine; activation, % at 3 µM; hit rate 0.088% among 360,000; CHO-K1 hM1, Fluo-8 calcium fluorescence, ACh EC20; 0% = ACh EC20, 100% = maximal ACh; AID 588819; P11229; in the data active = activation above about 19%, passing the limit was not always enough
M1 antag = human CHRM1 antagonism. hit rate 1.3% among 360,000. inhibition, % at 3 µM. CHO-K1 hM1, Fluo-8 calcium fluorescence, ACh EC80 antagonist;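 active = percent inhibition above its own plate's cutoff, namely the mean of that plate's compound wells plus 3 SD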;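 also: peak over basal fluorescence ratio during 140 s after agonist addition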
M1 PAM parental = M1 PAM counterscreen hit in parental CHO-K1 cells; ATP EC20, Fluo-8 calcium fluorescence; 0% at ATP EC20, 100% at ATP max; activation, % at 3 µM; hit rate 0.02% among 360,000;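 active = activation above the run cutoff, the mean activation of all test compounds plus 3 SD, cut at about 40% in these data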;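 also: peak over basal fluorescence ratio in a 140 s read after ATP addition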
Numbers stand for hits; . = inactive; / = no result shown. This is a sample that favours compounds with a hit; in the whole collection about 2.4% have one here.

SMILES | M1 ag | CHO-K1 Ca antag | M1 ag parental | CHRM1 PAM | M1 antag | M1 PAM parental
CCN1CCCC1CNC(=O)c1ccc(Sc2ccccc2Cl)c([N+](=O)[O-])c1 (centres undefined) | . | . | . | . | 99 | .
Cc1ccc(NN2C(=O)C=C(c3ccc(Cl)cc3)C2=O)cc1 | . | 31 | . | . | . | .
COCCNC(=O)C1Cc2c(ccc3ccccc23)O1 (centres undefined) | . | . | . | . | . | .
CCOC(=O)C1CCCN(C(=O)Cc2c(C(=O)O)[nH]c3ccccc23)C1 (centres undefined) | 73 | . | . | . | 64 | .
Cc1noc(C(C)C)c1C(=O)Nc1ccc(-c2nnc3n2CCCCC3)cc1 | . | . | . | . | 32.5 | .
OCCC1CN(Cc2cccn2-c2ncccn2)CCN1CCc1ccccc1 (centres undefined) | . | . | . | . | . | .
S=C(Nc1ccccc1)Nc1ccc(Cl)cn1 | . | . | . | . | 37 | .
CCOC(=O)Cc1csc(NC(=O)CSc2ncnc3c2cnn3-c2ccccc2Cl)n1 | . | . | . | . | 27.6 | .
OC(COc1ccccc1)CN1CCCCC1 (centres undefined) | . | . | . | . | . | .
N#CCCN=C(NS(=O)(=O)c1ccccc1)c1ccccc1 | . | . | . | 27.7 | . | .
COc1ccccc1-c1csc(C(O)c2cccc(Cl)c2)n1 (centres undefined) | . | . | . | . | . | .
Cc1ccc(-c2nn3cnnc3c3ccccc23)cc1C | . | 24 | . | . | . | .
CCSC(=O)N=Nc1ccc(O)cc1 | . | . | . | . | . | .
CC1Cc2cc(S(=O)(=O)N3CCC(C(=O)N4CCN(c5ccccc5F)CC4)CC3)ccc2N1C(=O)C1CC1 (centres undefined) | . | 29 | . | . | . | .
COCCNC(=S)N(CCO)Cc1cc2cc3c(cc2[nH]c1=O)OCO3 | . | . | . | . | . | .
Cc1cc(Cl)ccc1OCC(=O)NNC(=O)C1CCCO1 (centres undefined) | . | . | . | . | . | .
Cc1ccccc1S(=O)(=O)Cc1ccc(C(=O)NCCN(Cc2ccccc2)C(C)C)o1 | . | . | . | . | . | .
CC1=C(NCCc2ccccc2)CCC1=O | . | . | . | . | . | .
CC1(C(=O)Nc2ccc3ccccc3c2)CCC(=O)N1CC(F)(F)F (centres undefined) | . | 32.0 | . | . | . | .
Cc1ccc(N(Cc2ccco2)C(=O)c2ccc(N3CCCCC3)c([N+](=O)[O-])c2)cc1 | . | 25 | . | . | . | .
COc1ccc(C2/C=C\CN(C(=O)C3CCCC3)CC(=O)N2Cc2ccc(F)cc2)cc1 (centres undefined) | . | . | . | 32 | . | .
Cc1cc(F)ccc1-c1cc(C(=O)NC2CCCCC2)[nH]n1 | . | . | . | . | . | .
CN(C)CCC1Sc2ccccc2Oc2ccccc21 (centres undefined) | . | . | . | . | 48 | .
OC(CNCCC(c1ccccc1)c1ccccc1)COc1ccccc1 (centres undefined) | . | . | . | . | 31 | .
Cc1ccccc1Sc1ccc(N)cn1 | . | . | . | . | 59 | .
SMILES | M1 ag | CHO-K1 Ca antag | M1 ag parental | CHRM1 PAM | M1 antag | M1 PAM parental
CC[N+](C)(C)c1cccc(O)c1 | 16.0 | . | . | . | . | .
COc1cccc(N2C(=O)C3CCCN3C2c2cccs2)c1 (centres undefined) | 18 | . | . | . | . | .
c1ccc(COc2ccc(OCCCN3CCCC3)cc2)cc1 | . | . | . | . | 45.5 | .
CCc1nnc(N/N=C/c2cc(Br)c(O)cc2O)n1N | . | . | . | . | . | .
CN(C(=O)COC(=O)c1ccc(Cl)c(S(=O)(=O)NCc2ccccc2)c1)C1CCS(=O)(=O)C1 (centres undefined) | . | . | . | . | . | .
C[C@]12C(=O)N(c3ccc(F)cc3)C(=O)N1[C@H]1c3ccccc3OC[C@@H]1[C@H]2c1ccccc1 | . | . | . | . | . | 43.8
O=C(Nc1ccc(S(=O)(=O)Nc2ncccn2)cc1)c1ccco1 | . | . | . | . | . | .
Cc1ccc(C(=O)N/C(=C/c2cccnc2)C(=O)N2CCCCCC2)cc1 | . | 47 | . | . | . | .
COc1ccccc1OCC(O)Cn1c(=N)n(CCN2CCCCC2)c2ccccc21 (centres undefined) | . | . | . | . | 19 | .
CN(C)C(CNC(=O)c1cccc(S(=O)(=O)NCc2ccccc2)c1)c1ccccc1 (centres undefined) | . | . | . | . | . | .
O=C(c1ccco1)N1CCN(C(=O)c2ccco2)CC1 | . | . | . | . | . | .
CCCCn1c(N)c(N(CCOC)C(=O)c2cc(=O)[nH]c3ccccc23)c(=O)[nH]c1=O | . | . | . | . | . | .
COc1ccc(Cl)cc1-c1cc(C(=O)Nc2ccc(Br)cc2)[nH]n1 | . | . | . | . | . | .
CCN1C(=O)[C@H]2[C@@H](c3ccc(C(F)(F)F)cc3)N[C@]3(CCCN(Cc4ccc(C(F)(F)F)cc4)C3=O)[C@H]2C1=O | . | . | . | . | . | .
CCN1CCN(c2ccc(N3CCN(C(=O)c4ccc(Br)o4)CC3)nn2)CC1 | . | . | . | . | 34.9 | .
COc1ccc(CCNC(=O)c2cc3ccc(Cl)cc3nc2N)cc1 | / | 33 | . | / | / | .
COCC(=O)N1CCC(Oc2ccc(C(=O)N3C[C@@H]4CCC[C@H]3C4)cc2)CC1 | . | 24 | . | . | . | .
N#Cc1cnn(-c2ccccc2)c1NC(=O)c1ccccc1F | . | . | . | . | . | .
NC(=O)CC(NC(=O)Cc1ccc(Br)cc1)c1ccc(NC2CCN(Cc3ccccc3)CC2)c([N+](=O)[O-])c1 (centres undefined) | . | . | . | . | 43 | .
CC1(C)CC(=O)C/C(=N\NC(=O)CCc2ccc(S(=O)(=O)N3CCOCC3)cc2)C1 | . | . | . | . | . | .
COc1ccc(CCN2C(=O)CS/C2=N\NC(=O)c2cccs2)cc1OC | . | . | 17.6 | . | . | .
CC(C)CN(C(=O)c1cccc(S(=O)(=O)N2CCN(Cc3ccccc3)CC2)c1)C1CCS(=O)(=O)C1 (centres undefined) | . | . | . | 25 | . | .
CNC(=O)CN(c1ccc2c(c1)OCCO2)S(C)(=O)=O | . | . | . | . | . | .

From PubChem
